Our source for the sensor-assay potency score (higher = more potent) values is the OligoGym collection.
Further: reference of the scale not given here.

For this experiment, the target named is CHI3L1. Description: pooled miR-30 sensor sort-seq; sequence = guide strand. The conditions noted are these: shRNA.
TTTGTCTCTCCGTCCAGGGTAG returned a sensor-assay potency score (higher = more potent) of -0.776.

Turning to TTGCATCCTCCTGACCTCGGAA, the sensor-assay potency score (higher = more potent) was -0.718.

As for AAATCGTAGGTCATGATGCTAA, the sensor-assay potency score (higher = more potent) is -0.871.

As to TTCCTTTATAAATTCGGCCTTC, the sensor-assay potency score (higher = more potent) is -0.526.

TAGCAGACCAGTTTGTATGCAG gave a sensor-assay potency score (higher = more potent) of 0.269.

As to TATCTTGGCAATGTCATAGCTG, the sensor-assay potency score (higher = more potent) came to 0.682.

With TTGGCAATGTCATAGCTGCTGT, the sensor-assay potency score (higher = more potent) is -0.359.

TGAATCTGTCAGGACTTGCATC showed a sensor-assay potency score (higher = more potent) of -0.763.

Regarding TTGCTTTTGACGCTTTCCTGGT, the sensor-assay potency score (higher = more potent) was -0.698.

In the case of TTTGTATGCAGAGCAGCACTGG, the sensor-assay potency score (higher = more potent) was -1.09.

Sequence TTGAGTGTGTTGAGCATGCCGT returned a sensor-assay potency score (higher = more potent) of -0.388.

TTGTATGCAGAGCAGCACTGGA came in with a sensor-assay potency score (higher = more potent) of -1.21.

For the sequence TTGGAAAATCTTTGAGACCCAA, the sensor-assay potency score (higher = more potent) was -0.569.

As for TTTCCTGGTCGTCGTATCCTAC, the sensor-assay potency score (higher = more potent) is -0.76.

Regarding TTGAGCATGCCGTAGAGCGTCA, the sensor-assay potency score (higher = more potent) was -0.951.

TATATTGGCAAAGCTGTAGATG gave a sensor-assay potency score (higher = more potent) of -1.02.

As for ATCTTGGCAATGTCATAGCTGC, the sensor-assay potency score (higher = more potent) is -1.04.

For TTCAGGTACTGCACCTTGCTTT, the sensor-assay potency score (higher = more potent) was -0.412.

Consider TCTGTCAGGACTTGCATCCTCC, for which the sensor-assay potency score (higher = more potent) was -0.579.

TTCATTTCCTTGATTAGGGTGG displayed a sensor-assay potency score (higher = more potent) of 0.13.

Regarding TAGAGCGTCACATCATTCCACT, the sensor-assay potency score (higher = more potent) was -0.926.

In the case of TTTGACGCTTTCCTGGTCGTCG, the sensor-assay potency score (higher = more potent) was -0.339.
